PubChem BioAssay (NCATS)
Inconclusive results are not listed. Where a call stands in place of a potency, no number is given. Active and inactive are the calls of the source. Unless noted, calls come from the whole dose curve; as a rule, active = well fitted curve in the direction sought with a large enough effect; inconclusive = small, poorly fitted or top-dose-only effect, or another doubt; inactive = no such curve, though single readings can be large; an effect the other way counts as inactive or inconclusive.

Experiments:
[1] = Primary fluorescence-based thiol-reactive (MSTI) qHTS assay for identification of artifact compounds. (AID 1845221); note: nearly all actives have a fitted effect of over 65% in size; note: potency is the fitted concentration of half-maximal effect;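 for activity change, negative = thiol reactive: series mostly up to about 54 µM; thiol-reactive compounds lower the probe fluorescence signal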
In short: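 Reactivity toward the thiol probe MSTI (4 uM) is scored by fluorescence at Ex/Em 525/598 nm after 1 h at room temperature. Acetyl-MSTI and MSTI define the activity scale.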

[2] = tested on: Nanoluciferase (engineered Oplophorus gracilirostris luciferase); assay: Primary Nanoluciferase (NLuc) qHTS assay for identification of artifact compounds. (AID 1845222);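 note: NLuc secreted into diluted conditioned medium of S16 cells; series mostly up to about 54 µM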
In short: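 S16 cell supernatant NLuc, 1:55; cpds qHTS; 15 min RT dark; Nano-Glo substrate 1:100, 5 min; luminescence; Hill fit of % inhibition.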

[3] = Primary redox qHTS assay for identification of artifact compounds. (AID 1845223)
In short: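 Redox-cycling detection via DTT (250 uM final) oxidation coupled to Amplex Red (25 uM)/HRP (250 mU/mL) in HBSS. 15 min preincubation plus 30 min after DTT, room temperature. Ex/Em 525/598 nm; 4-parameter Hill fit against DMSO and 10 uM DA3003.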

[4] = target: Luciferin 4-monooxygenase (Photinus pyralis) (UniProt P08659); assay: Primary firefly luciferase (FLuc) qHTS assay for identification of artifact compounds. (AID 1845220); note: nearly all actives have a fitted effect of over 60% in size
In short: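 Enzymatic FLuc inhibition assay: compounds pre-exposed to luciferin/ATP (10 uM each) for 15 min, then purified P. pyralis enzyme at 10 nM added. Read-out: luminescence at 5 min.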

[5] = qHTS drug screen for cell cycle checkpoint inhibitors in PARPi-resistant BRCA-mutant ovarian cancer cell lines. (AID 1963452; calls by dose curve); conditions: PEO1/OlaR viability, CellTiter-Glo luminescence, 96 h, stronger effect = lower value
In short: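 PEO1, PEO4 and PEO1/OlaR ovarian cancer cells, 600 per well, exposed 96 h at 37C to a dilution series. Viability read by CellTiter-Glo luminescence, normalized to DMSO and empty wells; activity summarized as Z-AUC.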

[6] = measured here: PEO1 parental Z-AUC

## CC(N)Cc1c[nH]c2ccccc12 (stereo not drawn)
[1]
  Potency: inactive
[2]
  outcome: inactive
[3]
  outcome: inactive

## COC(=O)[C@@]12C(=O)C(C)C(=O)[C@]1(C)C(C)=C[C@H]1[C@]3(C=O)CC[C@H](OC(C)=O)C(C)(C)[C@H]3CC[C@@]12C (stereo partly drawn)
[4]
  Potency: inactive
[2]
  outcome: inactive
[3]
  outcome: inactive

## CCc1[nH]c2ccc(OC)cc2c1CCN(C)C
[4]
  Potency: inactive
[2]
  outcome: inactive
[3]
  outcome: inactive

## O=C(O)c1ccnc2cc(C(OCCN3CCCCC3)c3ccccc3Cl)[nH]c12 (stereo not drawn)
[1]
  Potency: inactive
[2]
  outcome: inactive

## CN1[C@H]2C[C@H](OC(=O)[C@H](CO)c3ccccc3)C[C@@H]1[C@@H](O)C2
[1]
  Potency: inactive
[2]
  outcome: inactive
[3]
  outcome: inactive

## COC1CC(=O)C23C(=O)NC(CC(C)C)C2C(C)=C(C)C(OO)C3/C=C(\C)CCC(O)C1O (stereo not drawn)
[4]
  Potency: inactive
[2]
  outcome: inactive
[3]
  outcome: inactive

## CO[C@H]1[C@H](O)[C@H](O[C@H]2CC[C@]3(C)C4CC[C@]5(C)[C@H](C6=CC(=O)OC6)CC[C@]5(O)C4CC[C@@H]3C2)O[C@@H](C)[C@@H]1O (stereo partly drawn)
[1]
  Potency: inactive
[2]
  outcome: inactive

## COc1cc(C(=O)O[C@H]2[C@@H]3C=CO[C@@H](O[C@@H]4O[C@H](CO)[C@@H](O)[C@H](O)[C@H]4O)[C@@H]3[C@@]3(CO)O[C@@H]23)ccc1O
[4]
  Potency: inactive
[2]
  outcome: inactive
[3]
  outcome: inactive

## CN1CCC[C@@H]1Cc1c[nH]c2ccc(Nc3ncccc3[N+](=O)[O-])cc12
[4]
  Potency: inactive
[1]
  Potency: 1680 nM (active)
[3]
  outcome: inactive

## Cn1ncnc1COc1nn2c(-c3c(F)cccc3F)nnc2cc1C1CCC1
[1]
  Potency: inactive
[2]
  outcome: inactive
[3]
  outcome: inactive

## C=CC(C)(O)CC/C=C(\C)C(=O)O[C@H]1[C@H](O)[C@@H](CO)O[C@@H](OC(=O)[C@]23CCC(C)(C)CC2C2=CCC4[C@@]5(C)CC[C@H](O[C@@H]6O[C@H](CO[C@@H]7OC[C@H](O)[C@H](O)[C@H]7O[C@@H]7OC[C@@H](O)[C@H](O)[C@H]7O)[C@@H](O)[C@H](O)[C@H]6O)C(C)(C)C5CC[C@@]4(C)[C@]2(C)CC3)[C@@H]1OC1OC(C)C(O[C@@H]2OC[C@@H](O)[C@H](O[C@@H]3OC[C@@H](O)[C@H](O)[C@H]3O)[C@H]2O)C(O)C1O (stereo partly drawn)
[1]
  activity change, negative = thiol reactive: 28.2% [at 11.5 µM] (inactive)
[2]
  activity, negative = inhibition: 1.73% [at 11.6 µM] (inactive)
[3]
  redox activity (% of DA3003): -6.27% [at 11.5 µM] (inactive)

## CCOc1ccccc1-n1c(C(C)N2CCN(C(=O)COc3ccc(Cl)cc3)CC2)nc2ccccc2c1=O (stereo not drawn)
[4]
  Potency: inactive
[1]
  Potency: inactive
[2]
  outcome: inactive
[5]
  Z-AUC: 0.23 (inactive)
[5]; [6]
  Z-AUC: 0.347
[5]; measured here: PEO4 Z-AUC
  Z-AUC: -0.0275

## CC(=O)OC1CC(O)C(C)(C)C2CC(OC(C)=O)C3(C)C(CCC4(C)C(c5ccoc5)C(=O)C5OC543)C12C (stereo not drawn)
[1]
  Potency: inactive
[2]
  outcome: inactive
[3]
  outcome: inactive

## COCC1OC(=O)c2coc3c2C1(C)C1=C(C3=O)C2CCC(=O)C2(C)CC1O (stereo not drawn)
[4]
  Potency: inactive
[2]
  outcome: inactive
[3]
  outcome: inactive

## COC1CC(OC2CCC3(C)C(CCC4C3CCC3(C)C(C5=CC(=O)OC5)C(OC(C)=O)CC43O)C2)OC(C)C1OC1OC(CO)C(O)C(O)C1O (stereo not drawn)
[4]
  Potency: inactive
[2]
  outcome: inactive

## CCN1CC2(COC)C3[C@@H](OC)C4C1C3(C1C[C@]3(O)[C@H](OC(=O)c5ccccc5)C1[C@]4(OC(C)=O)[C@@H](O)[C@@H]3OC)[C@H](OC)C[C@H]2O (stereo partly drawn)
[1]
  Potency: inactive
[2]
  outcome: inactive
[3]
  outcome: inactive

## COc1cc(C)[nH]c(=O)c1CNC(=O)c1c(C)n([C@H](C)C2CCOCC2)c2ccccc12
[4]
  Potency: inactive
[1]
  Potency: inactive
[2]
  outcome: inactive
[5]
  Z-AUC: 0.466 (inactive)
[5]; [6]
  Z-AUC: 0.504
[5]; measured here: PEO4 Z-AUC
  Z-AUC: 0.135

## COc1cc(CCNCc2ccccc2O)c(OC)cc1C#N
[4]
  Potency: inactive
[1]
  Potency: inactive
[2]
  outcome: inactive
[3]
  outcome: inactive
